Data reported in PubChem BioAssay (NCI).
Compounds without any hit were thinned out: in the full panel of roughly 83,000, 20% have a hit.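 Method: cells in 96-well plates; compound added at one concentration; 48 h incubation; percent growth measured; values under 10 scored active.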 Values without a mark were called inactive. Active and inactive are the calls of the source.

What follows are molecules tested on SR leukemia (assay: NCI-60 one-dose screen, 48 h (100 = growth as untreated, 0 = no growth, -100 = all killed)). Details: 10 µM unless noted.

Question: `O=S(=O)(NCCCNc1nccc(-n2ccc3cccnc32)n1)c1cccc(C(F)(F)F)c1` was tested. Which growth did it give?
Answer: 103%

Question: How did the growth turn out when `CC(C)(C)n1cc(-c2ccnc(NCCNS(=O)(=O)c3ccc(F)cc3)c2)c(-c2cccc(O)c2)n1` was run?
Answer: 25.5%

Question: With `Cc1ccc(-c2cc3nc(C(Cl)Cl)nc(-c4ccccc4C)n3n2)cc1` as the molecule, how does the growth read?
Answer: 17.7%

Question: Which growth does the source give for `OC(c1cc2cc(Br)ccc2c2cc(Br)ccc12)C1CCCCN1` (centres undefined) here?
Answer: -74.1% (active)

Question: Which growth does the source give for `O=C(NS(=O)(=O)c1ccc2ccccc2c1)n1cc(-c2ccncc2)c(-c2ccc(Cl)c(O)c2)n1` here?
Answer: 61.8%

Question: With `O=[N+]([O-])c1ccc(C(c2ccccc2)c2ccccc2)cc1` as the molecule, how does the growth read?
Answer: 90.8%

Question: Which growth does the source give for `Cc1ccc(S(=O)(=O)NC(=O)n2cc(-c3ccncc3)c(-c3ccc(Cl)c(O)c3)n2)cc1` here?
Answer: 83.3%

Question: `Cc1cc(C2(c3cc(C)c(O)cc3C)OS(=O)(=O)c3ccccc32)c(C)cc1O` was tested. Which growth did it give?
Answer: 95.3%

Question: For `CC1CN(c2oc(-c3ccccc3)nc2C#N)CC(C)O1` (centres undefined), which growth is on record?
Answer: 102%

Question: For `Cc1ccc(S(=O)(=O)NCCCNc2cc(-c3cn(C(C)(C)C)nc3-c3cccc(O)c3)ccn2)cc1`, which growth is on record?
Answer: 40.6%

Question: With `Cc1nc2ncccc2nc1Nc1ccc(S(=O)(=O)Nc2ccccn2)cc1` as the molecule, how does the growth read?
Answer: 92.2%

Question: `N=c1ccc2nc3ccc(N)cc3sc-2c1` was tested. Which growth did it give?
Answer: 38.2%

Question: `CC12CCC3C4(C)COC(c5ccccc5Cl)OC4CCC3(C)C1CC(C1=CCOC1=O)O2` (centres undefined) was tested. Which growth did it give?
Answer: 28%

Question: Which growth does the source give for `C=C1CCC2C(C)(CO)C(O)CCC2(C)C1CC(NCc1ccccc1)C1=CCOC1=O` (centres undefined) here?
Answer: 99.8%
